Source: PubChem BioAssay (NCI)
The panel holds about 83,000 compounds, 20% with a hit somewhere; the sample as a whole holds those more often.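 Cells were grown in 96-well plates and exposed to the test compound at a single concentration for 48 hours; results are reported as percent growth, with values below 10 considered active.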 Active and inactive are the calls of the source.

How the values were obtained:
Experiment in all cases: NCI-60 one-dose screen, 48 h (100 = growth as untreated, 0 = no growth, -100 = all killed)
Conditions in all cases: 10 µM unless noted
DU-145 prostate = test system: DU-145 prostate
K-562 leukemia = test system: K-562 leukemia
MALME-3M melanoma = test system: MALME-3M melanoma
MDA-MB-231 breast = test system: MDA-MB-231 breast
RXF 393 renal = test system: RXF 393 renal
SF-268 CNS = test system: SF-268 CNS
SF-295 CNS = test system: SF-295 CNS
SF-539 CNS = test system: SF-539 CNS
UACC-257 melanoma = test system: UACC-257 melanoma
M14 melanoma = test system: M14 melanoma

Measured: growth

CCCCCCCCCCCCCCCCCCOc1ccccc1CC(=O)OCC[N+]1(C)CCCCC1
active: RXF 393 renal -3.91%
inactive: DU-145 prostate 71.6% | K-562 leukemia 22.6% | MALME-3M melanoma 45.3% | MDA-MB-231 breast 10.3% | SF-268 CNS 43.5% | SF-295 CNS 73.6% | SF-539 CNS 68.6% | UACC-257 melanoma 80.6% | M14 melanoma 34.7%

Cc1cc2nc(C(Cl)Cl)nc(-c3ccccc3)n2n1
inactive: K-562 leukemia 66.4% | MALME-3M melanoma 113% | MDA-MB-231 breast 62.7% | SF-268 CNS 77.8% | SF-295 CNS 55.7% | SF-539 CNS 76.7% | UACC-257 melanoma 93% | M14 melanoma 73.3%
active: DU-145 prostate -6.97% | RXF 393 renal 9.08%

COc1ccc(CNc2ccc3nc(CCC4CCCCC4)[nH]c3c2)cc1
inactive: DU-145 prostate 83.4% | K-562 leukemia 19.6% | MALME-3M melanoma 59.4% | MDA-MB-231 breast 79.7% | RXF 393 renal 74.2% | SF-268 CNS 71.4% | SF-295 CNS 91% | SF-539 CNS 76.4% | UACC-257 melanoma 75.3% | M14 melanoma 75.7%

Cc1nn(-c2ccccc2)c(Oc2ccccc2)c1/C=N/NC(=O)Cn1c(=O)sc2ccccc21
inactive: DU-145 prostate 76.1% | K-562 leukemia 25.2% | MALME-3M melanoma 52.7% | MDA-MB-231 breast 53.6% | RXF 393 renal 70.6% | SF-268 CNS 55% | SF-295 CNS 45.3% | SF-539 CNS 71.4% | UACC-257 melanoma 66.1% | M14 melanoma 56.2%

C#CCOc1ccc(C2=NN(C)C3N=C(Cl)c4ncn(C)c4N23)cc1OCC#C (stereo not given)
inactive: DU-145 prostate 104% | K-562 leukemia 93.5% | MALME-3M melanoma 112% | MDA-MB-231 breast 95.9% | RXF 393 renal 82.7% | SF-268 CNS 105% | SF-295 CNS 94.3% | SF-539 CNS 90% | UACC-257 melanoma 97.2% | M14 melanoma 104%

O=C(c1ccc(F)cc1)C1CCN(CCn2c(=O)[nH]c3ccccc3c2=O)CC1
inactive: DU-145 prostate 108% | K-562 leukemia 100% | MALME-3M melanoma 89.3% | MDA-MB-231 breast 110% | RXF 393 renal 115% | SF-268 CNS 103% | SF-295 CNS 97.6% | SF-539 CNS 103% | UACC-257 melanoma 110% | M14 melanoma 104%

COc1ccc(N2C(=O)/C(=C/C(Cl)=C/c3ccc([N+](=O)[O-])cc3)SC2=S)cc1
active: DU-145 prostate 5.02% | K-562 leukemia 0.935% | MDA-MB-231 breast 7.73% | RXF 393 renal -77.9% | SF-295 CNS -32.1% | SF-539 CNS -22.8%
inactive: MALME-3M melanoma 26.4% | SF-268 CNS 12.3% | UACC-257 melanoma 48.2% | M14 melanoma 12.3%

COC(=O)c1sc(-c2ccc(C)cc2)cc1O
inactive: DU-145 prostate 101% | K-562 leukemia 84.3% | MALME-3M melanoma 97.9% | MDA-MB-231 breast 99.6% | RXF 393 renal 109% | SF-268 CNS 96.2% | SF-295 CNS 112% | SF-539 CNS 114% | UACC-257 melanoma 115% | M14 melanoma 101%

COc1ccc(Nc2nccc(Nc3ccc4[nH]ncc4c3)n2)cc1
active: K-562 leukemia 4.96%
inactive: DU-145 prostate 32% | MALME-3M melanoma 76.1% | MDA-MB-231 breast 48.6% | RXF 393 renal 31.8% | SF-268 CNS 47% | SF-295 CNS 47.7% | SF-539 CNS 68.8% | UACC-257 melanoma 46.2% | M14 melanoma 33%

O=C1/C(=C/c2cccc([N+](=O)[O-])c2)COc2ccc(O)c(O)c21
inactive: SF-295 CNS 58.6%
active: DU-145 prostate 2.4% | K-562 leukemia 6.45% | MALME-3M melanoma -53.3% | MDA-MB-231 breast -76.9% | RXF 393 renal -81.3% | SF-268 CNS -4.32% | SF-539 CNS -89.1% | UACC-257 melanoma 3.37% | M14 melanoma -63.9%

O=C(Nc1cccc(Cn2c(=O)[nH]c3ccc(Oc4ncccn4)cc3c2=O)c1)c1cccc(Cl)c1
inactive: DU-145 prostate 56.5% | K-562 leukemia 27.1% | MALME-3M melanoma 79.5% | MDA-MB-231 breast 72.6% | RXF 393 renal 81.1% | SF-268 CNS 55.6% | SF-295 CNS 45.5% | SF-539 CNS 71.3% | UACC-257 melanoma 44% | M14 melanoma 70%

CC(C)n1cc(C2=C(c3cccc4ccccc34)C(=O)NC2=O)c2cc(Br)ccc21
inactive: DU-145 prostate 71% | K-562 leukemia 34.8% | MALME-3M melanoma 122% | MDA-MB-231 breast 91.2% | RXF 393 renal 24.4% | SF-268 CNS 67.5% | SF-295 CNS 63.9% | SF-539 CNS 60.9% | UACC-257 melanoma 111% | M14 melanoma 76.1%

COc1cc2cc(Oc3ccc(NC(=O)Nc4ccc(F)c(C(F)(F)F)c4)cc3)c(C)nc2cc1OCCN1CCCCC1
active: DU-145 prostate -24.2% | K-562 leukemia -34.7% | MALME-3M melanoma -87.9% | UACC-257 melanoma -52.5% | M14 melanoma -86.8%
inactive: MDA-MB-231 breast 27.6% | RXF 393 renal 59.5% | SF-268 CNS 76.6% | SF-295 CNS 72.8% | SF-539 CNS 75.3%

CN(C)C(=S)NN=C(c1ccccn1)c1ccccn1
active: DU-145 prostate -18.9% | K-562 leukemia 7.91% | MALME-3M melanoma -6.46% | RXF 393 renal 6.64% | SF-539 CNS -48.2%
inactive: MDA-MB-231 breast 40.3% | SF-268 CNS 24.6% | SF-295 CNS 21.5% | UACC-257 melanoma 35.9% | M14 melanoma 17.2%

CC(C)(C)n1cc(-c2ccnc(NCCNS(=O)(=O)c3ccc(Br)cc3)c2)c(-c2cccc(O)c2)n1
active: K-562 leukemia 6.18%
inactive: DU-145 prostate 49.8% | MALME-3M melanoma 20.1% | MDA-MB-231 breast 38.2% | RXF 393 renal 26.3% | SF-268 CNS 33.1% | SF-295 CNS 31.8% | SF-539 CNS 46.5% | UACC-257 melanoma 36% | M14 melanoma 21.9%

O=C1CCC(C(=O)N/N=C/c2ccc([N+](=O)[O-])cc2)N1 (stereo not given)
inactive: DU-145 prostate 103% | K-562 leukemia 103% | MALME-3M melanoma 101% | MDA-MB-231 breast 109% | RXF 393 renal 111% | SF-268 CNS 96.7% | SF-295 CNS 99.7% | SF-539 CNS 93.7% | UACC-257 melanoma 106% | M14 melanoma 104%

COc1ccc(C2=C/C(=C\c3ccccc3O)C(=O)N2Cc2ccccc2)cc1
inactive: DU-145 prostate 96.2% | K-562 leukemia 51.1% | MALME-3M melanoma 63.4% | MDA-MB-231 breast 93.7% | RXF 393 renal 76.2% | SF-268 CNS 86.5% | SF-295 CNS 94% | SF-539 CNS 101% | UACC-257 melanoma 71.7% | M14 melanoma 50.5%

COc1cc(-c2c(-c3ccccc3)c[nH]c2C(=O)NCCCO)c(OC)c2c1OCO2
inactive: DU-145 prostate 111% | K-562 leukemia 86.5% | MALME-3M melanoma 108% | MDA-MB-231 breast 88.8% | RXF 393 renal 93.5% | SF-268 CNS 99.4% | SF-295 CNS 101% | SF-539 CNS 104% | UACC-257 melanoma 106% | M14 melanoma 105%

COc1cccc(-c2cc(-c3ccc(Nc4nc(Nc5ccc(Cl)cc5)nc(Nc5ccc(Cl)cc5)n4)cc3)nc(N)c2C#N)c1
inactive: DU-145 prostate 56.3% | K-562 leukemia 41.5% | SF-268 CNS 71% | SF-295 CNS 83.2% | UACC-257 melanoma 16.3% | M14 melanoma 15.6%
active: MALME-3M melanoma -52.9% | MDA-MB-231 breast -14.1% | RXF 393 renal -48.7% | SF-539 CNS 6.72%

CNC1=C([N+](=O)[O-])C(c2ccc(OC)cc2)C(C#N)=C(c2ccc[nH]2)O1 (stereo not given)
inactive: DU-145 prostate 107% | K-562 leukemia 95.7% | MALME-3M melanoma 97.9% | MDA-MB-231 breast 104% | RXF 393 renal 113% | SF-268 CNS 103% | SF-295 CNS 101% | SF-539 CNS 99.2% | UACC-257 melanoma 106% | M14 melanoma 104%

Cn1ccnc1C(=O)/C=C/c1ccc(C(=O)Nc2ccccc2F)cc1
inactive: DU-145 prostate 20.7% | K-562 leukemia 12.6% | MALME-3M melanoma 54.7% | RXF 393 renal 16.4% | SF-268 CNS 24.7% | UACC-257 melanoma 66.7%
active: MDA-MB-231 breast -2.25% | SF-295 CNS 6.25% | SF-539 CNS -8.53% | M14 melanoma 8.56%

CCN1C(=O)N(CC)C2C1NN=c1s/c(=C3\C(=O)N(C)c4ccccc43)c(=O)n12 (stereo not given)
inactive: DU-145 prostate 11.9% | MALME-3M melanoma 40.8% | MDA-MB-231 breast 33.9% | SF-268 CNS 70.5% | UACC-257 melanoma 94.6% | M14 melanoma 43.1%
active: K-562 leukemia 9.16% | RXF 393 renal -14.1% | SF-295 CNS 7.04% | SF-539 CNS -24.7%

COc1ccc2c(O)cc3c(c2c1)[C@H](CCl)CN3C(=O)c1cc2cc(NC(=O)CCN3CCOCC3)ccc2[se]1
active: DU-145 prostate -0.877% | MALME-3M melanoma -88% | MDA-MB-231 breast -58.4% | RXF 393 renal -88.4% | SF-268 CNS -42.7% | SF-295 CNS -77.7% | SF-539 CNS -64.4% | UACC-257 melanoma -47.5% | M14 melanoma -71.1%
inactive: K-562 leukemia 70.1%

C=CCNc1ccc2c3c(cccc13)C(=O)N(CC=C)C2=O
inactive: DU-145 prostate 102% | K-562 leukemia 96.7% | MALME-3M melanoma 111% | MDA-MB-231 breast 88.9% | RXF 393 renal 99.7% | SF-268 CNS 96.2% | SF-295 CNS 106% | SF-539 CNS 93.7% | UACC-257 melanoma 114% | M14 melanoma 108%

O=C(Nc1ccccc1)Nc1ccccc1CNc1nc(Nc2ccc(OCCN3CCCC3)cc2)ncc1Cl
inactive: DU-145 prostate 88% | MALME-3M melanoma 71.2% | MDA-MB-231 breast 41.9% | RXF 393 renal 33.7% | SF-268 CNS 72.5% | SF-295 CNS 73.3% | SF-539 CNS 31% | UACC-257 melanoma 75.3% | M14 melanoma 61.2%
active: K-562 leukemia 7.08%
